Measured values: PubChem BioAssay AID1851 (National Center for Advancing Translational Sciences (NCATS), 2009)
Screen size: about 16,000 compounds; about 5,700 (36%) were called active. Not shown: some 24% with an inconclusive outcome. Calls follow the shape of the dose curve; as a rule, active = well fitted curve in the direction sought with a large enough effect; inconclusive = small, poorly fitted or top-dose-only effect, or effect the other way; inactive = no such curve, though single readings can be large or run the other way. The list shows a part of the results.

Each compound was assayed against Cytochrome P450 1A2 (Homo sapiens) (UniProt P05177) (assay: Cytochrome panel assay with activity outcomes). Details: recombinant CYP, pro-luciferin dealkylation, luminescence, p450-cyp1a2; series mostly up to 57.1 µM; activity, negative = inhibition: at the top concentration.
Cytochrome P450 1A2 (Homo sapiens), sequence (P05177 whole entry, looked up): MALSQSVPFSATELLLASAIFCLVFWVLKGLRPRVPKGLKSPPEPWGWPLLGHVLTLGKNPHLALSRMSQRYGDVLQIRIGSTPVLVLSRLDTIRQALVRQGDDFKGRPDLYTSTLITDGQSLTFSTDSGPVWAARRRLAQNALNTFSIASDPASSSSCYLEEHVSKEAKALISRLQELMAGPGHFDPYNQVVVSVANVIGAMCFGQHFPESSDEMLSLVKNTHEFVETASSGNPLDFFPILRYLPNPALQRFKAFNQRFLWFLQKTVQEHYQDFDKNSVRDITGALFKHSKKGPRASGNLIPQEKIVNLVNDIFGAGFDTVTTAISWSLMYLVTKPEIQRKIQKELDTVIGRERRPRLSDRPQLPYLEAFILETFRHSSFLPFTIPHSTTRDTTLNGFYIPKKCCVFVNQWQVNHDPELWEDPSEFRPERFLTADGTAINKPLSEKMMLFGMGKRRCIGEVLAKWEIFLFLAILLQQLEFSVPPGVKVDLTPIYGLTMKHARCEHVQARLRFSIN
% is scaled to controls: 0 for no effect and ±100 for the full control effect.

activity, negative = inhibition, inactive:
CC(=O)[C@H]1CC[C@@H]2[C@H]3CC=C4C[C@@H](O)CC[C@]4(C)[C@H]3CC[C@]12C -9.13% [at 25.6 µM]
C#CCCCO/N=C1/C[C@@H](O)[C@@H](O)[C@@H]2[C@@H]3C(=O)N(CCC(=O)OCC)C(=O)[C@H]3CC[C@@H]12 -0.481% [at 11.4 µM]
Cc1c(N2CCCC2)cc2c(c1NC(=O)c1ccccc1Cl)C(C)(C)CC2(C)C -13.1% [at 2.29 µM]
CC(=O)N1CCC2(CCCN(Cc3ccccc3)C2)CC1 9.1%
Cc1cccc[n+]1CC(=O)Nc1ccc([N+](=O)[O-])cc1Cl -0.914%
Cn1c2c(c(=O)n(C)c1=O)CN(CCN1CCNCC1)CN2 -2.63%
COc1ccc(C2C(C(=O)c3ccco3)=C(O)C(=O)N2Cc2cccnc2)cc1OC (configuration not stated) 6.62%
CCOC(=O)C1=C(C)NC2=C(C(=O)C(C(=O)OCC)C(c3ccc(OC)cc3)C2)C1c1ccccn1 (configuration not stated) -24.6%
CN1CCN(c2ccc([N+](=O)[O-])cc2S(=O)(=O)N2CCOCC2)CC1 6.31%
CCCCN1C(=O)CN(CCc2ccccc2)C(=O)C1c1ccc(OC)cc1 (configuration not stated) -13.8%
c1ccc([C@@H]2CN3CCSC3=N2)cc1 -10.1%
CCN1C(=O)[C@H]2[C@H]3[C@H](O)[C@H](O)C/C(=N/OC[C@@H](O)[C@H]4O[C@H]5OC(C)(C)O[C@H]5[C@@H]4O)[C@@H]3CC[C@@H]2C1=O -1.85% [at 11.4 µM]
Cc1cccc(C(=O)Nc2nnc(-c3ccc(C(C)(C)C)cc3)s2)c1 -14.1%
COC(=O)[C@@H]1CC[C@H](C)[C@@H](c2ccc(C)cc2)N1C(=O)c1ccc(/C=N\O[C@@H](C)CN2CCCc3nc(C)c(C)cc32)cc1 -8.09% [at 11.4 µM]
COc1ccc(C(C(=O)NC2CCCCC2)N(C(=O)c2sc(C)nc2C)c2ccc(C(C)=O)cc2)cc1 (configuration not stated) -12.2%

AC50, active:
CS(=O)(=O)c1ccccc1COC(=O)Nc1ccc(Cl)cc1 17.8 µM
COC(=O)c1nn(-c2ccccc2)c(=O)cc1Oc1ccccc1 20 µM
Oc1ccc2ccccc2c1C=NCc1c(O)ccc2ccccc12 1.58 µM
c1ccc(-c2c3ccccc3nc3[nH]c4ccccc4c23)cc1 0.501 µM
COc1c(Cl)cc(Cl)cc1CNCCNCC(C)O (configuration not stated) 11.2 µM
COc1cc(Br)c(C(C)NC(=O)c2cccc(Br)c2)cc1OC (configuration not stated) 12.6 µM
COC(=O)C1=C(NC(=O)c2cccs2)CCS1 2.51 µM
COc1cccc(N=Cc2c[nH][nH]c2=O)c1 1 µM
Cc1ccc(C(=O)N/N=C\c2ccc[nH]2)cc1[N+](=O)[O-] 1.78 µM
CN1CCN(c2nc(-c3ccccc3C(F)(F)F)nc3ccccc23)CC1 10 µM
COc1ccc(-n2c(=O)cnc3cnc(N4CCNCC4)nc32)cc1 12.6 µM
CCOC(=O)c1c(-c2ccccc2)nc2c(C)cccn12 0.708 µM
